A selection: hits, their analogues and other compounds. The true share with any hit is near 6%.
D1 agonist: agonists of human D1 dopamine receptor | actives 1% (n = 360,000) | activation, % at 2 µM | HEK293 T-REx D1 cells, calcium flux, agonist mode | AID 504660 | P21728; in the data active = activation above about 30%
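Agonism was scored from calcium flux recorded over 180 s (1 read/s) after pintool compound addition, following a 10-cycle baseline. Cells were inducible force-coupled HEK293 TREx D1, plated overnight at 30 C and loaded with no-wash calcium dye.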
D1 potentiator: human D1 dopamine receptor positive modulation. P21728. HEK293 TREx D1 cells, calcium flux, dopamine EC20 potentiation. potentiation, % at 10 µM. actives 0.036% (n = 360,000); in the data active = potentiation above about 30%
DRD3 antagonist: D3 dopamine receptor (human) antagonism; P35462; AID 652054; max response, negative = inhibition, %; actives 2.5% (n = 360,000); D3R cells, DiscoveRx beta-arrestin luminescence, antagonist mode; active compounds read low; in the data active = max response below about -50%; inconclusive = no clear call, values can overlap the other calls
Target sequence (P35462 whole entry, looked up): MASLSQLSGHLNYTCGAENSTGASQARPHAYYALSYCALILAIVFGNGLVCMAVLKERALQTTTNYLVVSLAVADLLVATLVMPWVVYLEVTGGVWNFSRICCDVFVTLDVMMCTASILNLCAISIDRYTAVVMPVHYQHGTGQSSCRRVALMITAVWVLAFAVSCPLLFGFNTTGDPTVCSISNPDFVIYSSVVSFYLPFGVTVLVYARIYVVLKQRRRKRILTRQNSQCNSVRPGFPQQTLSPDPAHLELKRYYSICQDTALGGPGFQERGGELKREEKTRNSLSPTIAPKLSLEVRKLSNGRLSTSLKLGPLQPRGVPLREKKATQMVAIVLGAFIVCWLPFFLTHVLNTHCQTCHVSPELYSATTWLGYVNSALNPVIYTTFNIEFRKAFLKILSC
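Cells expressing the human receptor were seeded at 1500 cells/well, incubated overnight at 37 degrees C in 5% CO2, then exposed to library compounds with dopamine controls for 90 minutes at 37 degrees C before luminescent detection.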
D1 antag: human D1 dopamine receptor antagonism; HEK293 TREx D1 cells, calcium flux, dopamine EC80; active compounds read low; actives 3.2% (n = 360,000); activity change, negative = inhibition, % at 10 µM; P21728; in the data active = activity change below about -30%
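Using tetracycline-induced force-coupled D1 Hek293 cells and a calcium dye, signals were followed for 180 s after compound, then for 180 s after EC80 dopamine, to detect inhibitors.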
DRD3 agonist: activates the human D3 dopamine receptor. max activation, %. AID 652048. D3R DiscoveRx beta-arrestin cells, luminescence, 90 min. actives 0.58% (n = 410,000). P35462; in the data active = max activation above about 30%
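Cells at 1500/well, incubated overnight, then treated with pinned compounds (dopamine as control) for 90 min at 37 degrees C. DiscoveRx reagent added for 30 - 60 minutes at room temperature; luminescence read.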
Each line names hits and unclear results; the compound was inactive in the other large screens; ! = a repeat was not active.

O=C(c1cccs1)N1CCCc2cc(NS(=O)(=O)c3ccc(Br)cc3)ccc21	D1 antag -40 (no result: DRD3 antagonist)
Cc1ccc(-c2csc3ncnc(Sc4nnc(CN5CCCCCC5=O)o4)c23)cc1	DRD3 antagonist -69
O=C(Nc1ccc(Cl)cc1Cl)C1CCC(=O)N1Cc1ccccc1Cl (stereo unspecified)	D1 agonist 37
COc1cccc2c1cc1c(=O)n(CC(=O)N3CCN(c4ccc(Cl)cc4)CC3)nc(C)n12	none (no result: DRD3 antagonist)
CC(=O)O[C@@H]1C(=O)O[C@@H]2[C@H]1OC(=O)[C@@H]2OC(C)=O	none (no result: D1 agonist, D1 potentiator, DRD3 antagonist, D1 antag)
COc1ccccc1-c1c(C)nn2c(C)cc(C)nc12	D1 antag -35.8
CCCCNC(=O)C1(C)CCCCN1C(=O)c1c(Cl)cccc1Cl (stereo unspecified)	none (no result: D1 agonist, D1 potentiator, D1 antag)
O=C(COC(=O)c1ccc2ccccc2c1)Nc1ncc(C(F)(F)F)cc1Cl	none
CC(=O)C1=C(O)C(=O)N(c2ccc(S(N)(=O)=O)cc2)C1c1ccc([N+](=O)[O-])cc1 (stereo unspecified)	DRD3 antagonist -81.5
Cc1onc(-c2c(F)cccc2Cl)c1C(=O)N[C@@H]1C(=O)N2[C@@H]1SC(C)(C)[C@@H]2C(=O)O	none (no result: D1 agonist, D1 potentiator, DRD3 antagonist, D1 antag)
CC1CCN(C(=O)C2COc3ccccc3C2)CC1 (stereo unspecified)	none (no result: DRD3 antagonist)
O=C(CCN1C(=O)C2C3CCC(C3)C2C1=O)OCC(=O)c1ccc(Br)cc1 (stereo unspecified)	D1 antag -31
Cc1ccc(S(=O)(=O)N2C[C@H]3[C@H]4C(=O)N(Cc5ccccc5)C(=O)[C@H]4CC(=O)[C@H]3[C@@H]2c2ccccc2)cc1	none (no result: D1 agonist, D1 potentiator, D1 antag)
CCC(=O)N1c2ccccc2CC1C(=O)NCc1cc(Br)ccc1OC (stereo unspecified)	none (no result: DRD3 antagonist)
O=C(COc1ccc2cc(Br)ccc2c1)N1CCCC1	none
COc1ccc(/C=C2\CCc3ccccc3C2=O)cc1Cn1nc(C)cc1C	DRD3 antagonist -79
Cc1cn2c(=O)cc(COc3ccc(Cl)cc3)nc2s1	none (no result: DRD3 antagonist)
Cn1cc(C(=O)c2ccccc2)cc1-c1nc2ccccc2n1C	D1 antag -31
CC1CCCN(CCCNC(=O)c2ccc3c(c2)N(Cc2ccccc2F)C(=O)c2ccccc2S3(=O)=O)C1 (stereo unspecified)	DRD3 antagonist -112
O=C(CCCSc1ccc(Cl)cc1)Nc1ccccc1O	D1 agonist 33
CC(C)CNC(=O)COC(=O)c1c2c(nc3ccccc13)/C(=C/c1cccs1)CC2	none
CCN(CC)C(=O)Cn1cc(S(=O)(=O)CC(=O)Nc2ccc(F)cc2)c2ccccc21	none (no result: D1 agonist, D1 potentiator, D1 antag)
C#CCOCCOCCOCCNc1nc(N2CCN(C(=O)CCCCCCCCCCNC(=O)Cn3cc(CCCCCN)nn3)CC2)nc(N2CCN(C(=O)CCCCCCCCCCNC(=O)[C@H]([C@@H](C)CC)n3cc(CCCCCN)nn3)CC2)n1	D1 agonist 43
CC(C(=O)NCCSCc1cccc(Cl)c1)N(c1ccccc1)S(C)(=O)=O (stereo unspecified)	D1 antag -32!
CCn1cc(C(=O)N(C)c2cc(C)ccc2C)c2cc(OC)c(OC)cc2c1=O	D1 antag -34 (no result: DRD3 antagonist)
CN(C(=O)CSc1nc2ccccc2[nH]1)c1ccc(F)cc1	D1 antag -38 (no result: DRD3 antagonist)
CC(=O)N1CCCc2cc(S(=O)(=O)N3CCCC(C(=O)N4CCN(c5ccccc5F)CC4)C3)ccc21 (stereo unspecified)	D1 antag -38.8 (no result: DRD3 antagonist)
CCn1c(C(=O)OC)cc2c1ccn2-c1ccc(F)cc1	DRD3 antagonist -77
O=C(CSc1ncn[nH]1)Nc1ccc(Br)cc1F	D1 antag -36
OCCOCCN1CCN(C(c2ccccc2)c2ccc(Cl)cc2)CC1 (stereo unspecified)	DRD3 antagonist -89.0
COC(=O)c1cc(=O)n(CCc2ccc(OC)cc2)c(=Nc2ccc(F)c(Cl)c2)s1	D1 antag -60
CCOc1ccccc1C(=O)N1CCC(c2nc3ccccc3o2)CC1	none (no result: DRD3 antagonist)
CC(C)(C)Cc1c(C2CCCCC2)nc2ccc(Cl)cn12	none (no result: D1 agonist, D1 potentiator, D1 antag)
COc1ccc(CNC(=O)c2sc3nc4n(c(=O)c3c2C)CCCCC4)cc1	D1 agonist 49.8 (no result: DRD3 antagonist)
O=C(O)Cn1cccc1C(=O)c1ccccc1	D1 agonist 33
O=C[C@H](O)[C@@H](O)[C@H](O[C@H]1O[C@H](CO)[C@@H](O[C@H]2O[C@H](CO)[C@@H](O)[C@H](O)[C@H]2O)[C@H](O)[C@H]1O)[C@H](O)CO	none (no result: D1 agonist, D1 potentiator, DRD3 antagonist, D1 antag)
COCCCNCCOc1ccc(C)cc1[N+](=O)[O-]	DRD3 antagonist -84
Cc1cn2c(=O)cc(COc3ccccc3NC(=O)c3ccccc3C)nc2s1	none (no result: DRD3 antagonist)
CCCCNC(=O)C(NC(=O)c1cccc2ccccc12)C(=O)c1ccccc1 (stereo unspecified)	none (no result: D1 agonist, D1 potentiator, D1 antag)
CC(=O)SCC(=O)N=c1sc2cc(F)ccc2n1C	DRD3 agonist 46
O=C(CN1CCCCC1)NNC(=O)c1cccc(Br)c1	DRD3 antagonist -80 (no result: D1 potentiator)
Cc1ccc(C)c(C(=O)CCC(=O)OCn2nnc3ccccc3c2=O)c1	D1 antag -63.5
COc1cc(OCc2ccccc2)c(OC)c(OCc2ccccc2)c1	DRD3 agonist 39.8 (no result: D1 agonist, D1 potentiator, D1 antag)
CCOc1cc(CN2CCN(S(=O)(=O)c3ccc(C)cc3)CC2)ccc1OC	none (no result: DRD3 antagonist)
C[n+]1ccc(/C=C/c2c[nH]c3ccc(F)cc23)cc1	D1 agonist 56.1
O=C(Nc1ccc2c(c1)OCCO2)C1CCN(S(=O)(=O)c2cccc3nsnc23)CC1	none (no result: D1 agonist, D1 potentiator, D1 antag)
Cc1oc(-c2ccc(Cl)cc2)nc1Cn1c(=O)cc(C)c2c(C)nn(-c3cccc(F)c3)c21	none (no result: DRD3 antagonist)
Cc1onc(-c2ccccc2Cl)c1C(=O)OCn1nnc2ccccc2c1=O	D1 antag -50.0
COc1ccc(OC)c2sc(N(CCCN(C)C)C(=O)CCS(=O)(=O)c3ccccc3)nc12	none
CC(C)CCNC(=O)Nc1cc(C(=O)NCc2cccc(F)c2)ccc1N1CCCC1	none (no result: DRD3 antagonist)
COc1ccc(C)cc1Nc1n[n+](-c2ccccc2)c(-c2ccc(OC)c(OC)c2OC)s1	DRD3 antagonist inconclusive, D1 antag -37.4
CCCOc1cccc(C(=O)Nc2ccc(-c3nc4ccccc4s3)c(Cl)c2)c1	none (no result: DRD3 antagonist)
Cc1ccc(CNC(=O)Cn2c3ncccc3c(=O)n2-c2ccc(C)cc2)cc1	D1 antag -57 (no result: DRD3 antagonist)
CCOC(=O)C(NC(=O)Nc1ncccn1)(Oc1ccccc1)C(F)(F)F (stereo unspecified)	none
Cc1ccc2oc(-c3cc(NC(=O)c4ccc5c(c4)OCCO5)cc(C)c3O)nc2c1	none (no result: DRD3 antagonist)
CCCN(C(=O)c1sc2nc3n(c(=O)c2c1C)CCCC3)c1ccccc1C	none (no result: DRD3 antagonist)
CN(CC(=O)Nc1ccccc1Cl)C(=O)COC(=O)c1nc(Cl)c(Cl)c(Cl)c1Cl	DRD3 antagonist -67
O=C(c1ccc2c(c1)N(Cc1ccccc1F)C(=O)c1ccccc1S2=O)N1CCOCC1 (stereo unspecified)	none (no result: DRD3 antagonist)
O=C(c1noc2c1CCCCC2)N1CCN(c2cccc(C(F)(F)F)c2)CC1	DRD3 agonist 52 (no result: DRD3 antagonist)
CC(=O)N1CCCc2cc(S(=O)(=O)N(CCN(C)C)Cc3ccccc3)ccc21	none (no result: DRD3 antagonist)
Cc1cccc(Oc2nccc(C(F)(F)F)c2C(=O)Nc2ccc(F)cc2F)c1	D1 antag -54
CCOC(=O)c1c(C)[nH]c(C)c1S(=O)(=O)N(C)CC(=O)Nc1cc(C)ccc1OC	D1 antag -40.1
